Assay outcomes: PubChem, National Center for Advancing Translational Sciences (NCATS)
The full list was thinned out, with hits kept by preference.
ERK EGF block – EGF-driven ERK pathway inhibition; 130,000 tested, 0.41% active; AID 1454; Potency, µM (series often up to 11.5 µM), most hits filed as inhibitors; HEK293-V1b, EGF-stimulated phospho-ERK AlphaScreen; active = well fitted inhibition curve with a large enough effect; note: nearly all actives have a fitted effect of over 55% in size
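Cell line HEK293 (stable V1b), low serum overnight. Pretreatment: compound 30 min, 37C. EGF 25 nM, 5 min. Detection: SureFire AlphaScreen, 5 h RT. AC50 via standard Hill equation.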
A number is an active result; i = inactive.

SMILES | ERK EGF block
CC(C)[C@@]1(NC(=O)[C@@H]2C[C@@H]3c4cccc5[nH]cc(c45)C[C@H]3N(C)C2)O[C@@]2(O)C3CCCN3C(=O)[C@H](Cc3ccccc3)N2C1=O (stereo not given in full) | i
Cc1c(C=C2C(=O)N(C)C(=O)N(C)C2=O)c(=O)n(-c2ccccc2)n1C | i
CCCCC1(C2CCCC2)Cc2cc(OCCCC(=O)O)c(Cl)c(Cl)c2C1=O (stereo not given) | i
Clc1ccccc1CN1CCN(c2cccc3[nH]ccc23)CC1 | i
C=C(COC(C)=O)CC1CC(O)[C@]2(C)OC3CC4OC5C[C@]6(C)O[C@]7(C)CCC8OC9C[C@]%10(C)OC%11C(C)=CC(=O)OC%11CC%10OC9C[C@@H](C)C8OC7CC6O[C@]5(C)C/C=C\C4OC3CC2O1 (stereo not given in full) | i
COc1ccc(CNC(=O)/C=C\c2ccc3[nH]cc(CCN(C)C)c3c2)cc1 | i
COC(=O)[C@]1(C)CC[C@@]2(C)CC[C@@]3(C)C4=CCc5c(cc(O)c(O)c5C)[C@]4(C)CC[C@@]3(C)C2C1 (stereo not given in full) | i
C=C(CO)CC1CC(O)[C@]2(C)OC3CC4OC5C[C@]6(C)O[C@]7(C)CCC8OC9C[C@]%10(C)OC%11C(C)=CC(=O)OC%11CC%10OC9C[C@@H](C)C8OC7CC6O[C@]5(C)C/C=C\C4OC3CC2O1 (stereo not given in full) | i
CC(C)n1c(O)c(C2c3cc(Cl)ccc3Oc3[nH]c(=O)n(C(C)C)c(=O)c32)c(=O)[nH]c1=O (stereo not given) | 3.16µM
C[CH2][Hg][S]c1ccccc1C(=O)O | 31.6µM
CC1CC[C@@]2(OC1)OC1C(O)C3C4CC[C@H]5CC(O[C@@H]6O[C@@H](CO)[C@H](OC7OC(CO)C(O)C(OC8OCC(O)C(O)[C@H]8O)[C@@H]7O[C@@H]7OC(CO)[C@H](O)[C@@H](O[C@@H]8OC(CO)C(O)C(O)C8O)C7O)C(O)C6O)C(O)C[C@]5(C)C4CC[C@]3(C)C1C2C (stereo not given in full) | 7.08µM
N[C@@H](Cn1oc(=O)[nH]c1=O)C(=O)O | i
C[C@@H]1OC(OC2C(OC3CC[C@@]4(C)C5CC=C6C7CC(C)(C)CC[C@@]7(C(=O)O)CCC6(C)C5(C)CCC4[C@]3(C)CO)OCC(O)C2O)C(O)C(O)C1O (stereo not given in full) | 28.2µM
CCCCCc1cc(O)c2c3c(c(=O)oc2c1)CN(C)CC3 | i
COc1ccc(C2NCCc3[nH]cnc32)cc1 (stereo not given) | i
CC[n+]1c(/C=C/C=C/c2ccc(N(C)C)cc2)sc2ccccc21 | 15.8µM
CC(C)NC(=O)N1CCC2(CCNCC2)CC1 | i
CN(C)c1ccc(/C=C/c2cc[n+](C)c3ccccc23)cc1 | i
CC1=C(O)C(=O)C=C2C1=CC=C1[C@]2(C)CC[C@@]2(C)C3C[C@](C)(C(=O)O)CC[C@@]3(C)CC[C@@]12C (stereo not given in full) | 15.8µM
CN1C(=O)C(=Cc2cccnc2)C(=O)N(C)C1=O | i
Cc1c(NP(=S)(C(C)(C)C)C(C)(C)C)c(=O)n(-c2ccccc2)n1C | i
CCCn1ncc(CN2CCCC(C(=O)c3cccc(OC)c3)C2)c1C (stereo not given) | i
CCN[C@]1(c2cccs2)CCCCC1=O | i
CC(C)COC(=O)c1ccccc1C(=O)OCC(C)C | i
Cc1ccc(S(=O)(=O)N2CC2(C)CCl)cc1 (stereo not given) | i
SMILES | ERK EGF block
CC(=O)Nc1ccc([As](=O)(O)c2ccc([N+](=O)[O-])cc2)cc1 | i
CC(=O)OC1C[C@H](O[C@@H]2C(O)C[C@H](O[C@@H]3C(O)C[C@@H](OC4CC[C@]5(C)C(CCC6C5CC(O)[C@@]5(C)C(C7=CC(=O)OC7)CC[C@@]65O)C4)OC3C)OC2C)O[C@H](C)[C@H]1O[C@H]1OC(CO)C(O)C(O)C1O (stereo not given in full) | i
C=C(C=O)CC1CC(O)[C@]2(C)OC3CC4OC5C[C@]6(C)O[C@]7(C)CCC8OC9C[C@]%10(C)OC%11C(C)=CC(=O)OC%11CC%10OC9C[C@@H](C)C8OC7CC6O[C@]5(C)CC5OC5C4OC3CC2O1 (stereo not given in full) | 35.5µM
CNc1ccccc1C(=O)O | i
CC(=O)c1c(O)n(-c2cccc(Cl)c2)c(=O)[nH]c1=O (tested in a mixture with another compound) | i
CC1CC[C@@]2(OC1)O[C@@H]1[C@@H](O)[C@H]3C4CC[C@H]5C[C@@H](O[C@@H]6O[C@H](CO)[C@H](O[C@@H]7O[C@H](CO)[C@@H](O)[C@H](O[C@@H]8OC[C@@H](O)[C@H](O)[C@H]8O)[C@H]7O[C@@H]7O[C@H](CO)[C@@H](O)[C@H](O[C@@H]8O[C@H](CO)[C@@H](O)[C@H](O)[C@H]8O)[C@H]7O)[C@H](O)[C@H]6O)[C@H](O)C[C@]5(C)C4CC[C@]3(C)[C@H]1[C@@H]2C (stereo not given in full) | i
